Laboratory results as given in PubChem BioAssay AID743280 (The Scripps Research Institute Molecular Screening Center, 2014).
Among all 2,000 compounds or so, about 680 (34%) were called active. Not all results are given here. Unmarked numbers belong to inactive results.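 The calls were made as follows: active = mean inhibition across triplicates above the hit cutoff set in the earlier primary screen (cut at about 19% in these data); inactive = the rest.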

These molecules were tested against Group 3 secretory phospholipase A2 (Homo sapiens) (UniProt Q9NZ20) (assay: human group III sPLA2 inhibitors, confirmation, biochemical, QFRET, triplicate (AID 743280;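 also: 0% = enzyme with DMSO and 100% = DMSO wells lacking enzyme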)). Conditions: recombinant hGIII-sPLA2, BODIPY PC-A2 QFRET fluorescence; at 12.2 µM; hits give high values.
Group 3 secretory phospholipase A2 (Homo sapiens), sequence (Q9NZ20 whole entry, looked up): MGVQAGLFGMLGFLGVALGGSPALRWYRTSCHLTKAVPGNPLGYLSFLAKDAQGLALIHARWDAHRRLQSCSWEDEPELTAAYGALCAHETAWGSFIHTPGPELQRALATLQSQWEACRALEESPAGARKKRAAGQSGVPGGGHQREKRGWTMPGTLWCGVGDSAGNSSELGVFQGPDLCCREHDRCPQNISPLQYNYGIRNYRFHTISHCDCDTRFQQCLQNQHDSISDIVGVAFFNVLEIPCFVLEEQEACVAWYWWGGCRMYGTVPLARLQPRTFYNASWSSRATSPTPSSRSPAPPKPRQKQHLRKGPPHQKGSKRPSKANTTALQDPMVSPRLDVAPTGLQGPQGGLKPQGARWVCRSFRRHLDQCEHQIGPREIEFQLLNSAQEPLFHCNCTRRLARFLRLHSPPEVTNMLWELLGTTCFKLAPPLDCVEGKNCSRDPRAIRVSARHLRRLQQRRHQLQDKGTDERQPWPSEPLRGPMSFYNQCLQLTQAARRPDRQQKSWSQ

Row | SMILES | inhibition
1 | O=C1C(=O)N(Cc2ccc(-c3ccsc3)cc2)c2ccc(OC(F)(F)F)cc21 | 32.9% (active)
2 | Cc1ccc(C2Nc3ccccc3C(=O)N2CCN2CCNC2=O)cc1 (stereo not given) | -3.41%
3 | Cn1cc(Cl)c(C(=O)NNC(=S)Nc2cccc(Cl)c2)n1 | 42.3% (active)
4 | Cc1c(NC(=S)NCc2ccc(F)cc2)cccc1[N+](=O)[O-] | 3.91%
5 | O=C(NNC(=S)Nc1ccc(Br)cc1Cl)c1ccco1 | 32.4% (active)
6 | CC(C)c1cc(C(=O)N/N=C/c2ccoc2)c(O)c(C(C)C)c1 | 9.71%
7 | Cc1ccc(S(=O)(=O)N2CCOCC2)cc1C(=O)NC(=S)N(Cc1ccccc1)C(C)C | 21.7% (active)
8 | CC[C@]1(O)C[C@@H]2CN(CCc3c([nH]c4ccccc34)[C@@](C(=O)OC)(c3cc4c(cc3OC)N(C)[C@H]3[C@@](O)(C(=O)OC)[C@H](OC(C)=O)[C@]5(CC)C=CCN6CC[C@]43[C@@H]65)C2)C1 | 10.2%
9 | CC(=O)c1nnn(-c2ccc(Cl)cc2C#N)c1C | 1.06%
10 | COc1cc(/C=N/n2c(C)n[nH]c2=S)ccc1OCc1ccccc1 | 6.69%
11 | CC(C)(C)c1cc2cccnc2n1Cc1cccc(F)c1 | 13.1%
12 | Cc1ccc(-c2csc(NNC(=O)c3ccccc3)n2)cc1 | 56.7% (active)
13 | S=c1[nH]nc(-c2ccco2)n1/N=C/c1ccccc1 | 13.8%
14 | CCOc1ccc(Br)cc1CSC(=N)N | 26% (active)
15 | O=C(Nc1cccc(F)c1)c1cc(-c2ccco2)nc2ccccc12 | 9.4%
16 | COc1cc(OC)cc(C2=Cc3ccccc3C(CC(=O)c3ccco3)N2c2ccc(-c3cnc(OC)nc3)cc2)c1 (stereo not given) | 1.48%
17 | C/C(=N\NC(=O)CSc1nc2ccccc2c(=O)n1-c1ccccc1C)c1cccs1 | -11%
18 | NC(c1csc(NC(=O)Nc2ccccc2Oc2ccccc2)n1)c1ccccc1Cl (stereo not given) | 8.22%
19 | CCCCCCCCCCOC(=O)C[N+](C)(C)CC1CCCCC1O (stereo not given) | 4.96%
20 | Cc1cccc(NC(=S)NCCN(C2CCCCC2)C2CCCC2)c1 | 15.1%
21 | Cc1c(C(=O)N/N=C/c2ccccc2)[nH]c2c([N+](=O)[O-])cccc12 | -5.71%
22 | O=C(NNc1ccccn1)c1ccc(Cl)nc1 | 25.9% (active)

Row | SMILES | inhibition
23 | COc1ccc(C(=O)Nc2sc(C)c(C)c2CN2CCOCC2)cc1 | 8%
24 | S=C(NNC(=S)NC1CC2CCC1C2)NC1CC2C=CC1C2 (stereo not given) | 22.1% (active)
25 | COc1ccccc1OCCn1c(SCC(N)=O)nc2ccccc21 | 13.8%
26 | CC(=O)Oc1ccc2c(c1)C(=O)c1ccccc1C2=O | 1.09%
27 | CC(C)(c1ccccc1)c1ccc(OCCN)cc1 | 0.24%
28 | Cc1ccccc1NC(=O)C1CCN(c2ncccn2)CC1 | -1.34%
29 | Cc1cccc(N2CCN(c3ccc(NC(=O)/C=C\C(=O)O)cc3)CC2)c1 | 7.11%
30 | O=C(NC(=S)Nc1ncccn1)c1ccccc1Br | 10.1%
31 | CCCCOc1ccc(CSC(=N)N)cc1[N+](=O)[O-] | 25.2% (active)
32 | C#CCCCc1nc2ccccc2c(=O)n1N | 1.47%
33 | O=C(NNC(=S)NC1CC2CCC1C2)c1ccc(Cl)cc1 (stereo not given) | 22.9% (active)
34 | Brc1ccccc1C1Nc2cccc3cccc(c23)N1 | 58.1% (active)
35 | C/C(=N\NC(=S)Nc1ccc(C)cc1)c1cc2ccccc2o1 | 40.2% (active)
36 | COc1cccc(NC(C)=[N+](C)CCNS(=O)(=O)c2ccc(Cl)cc2)c1 | -1.54%
37 | CCOC(=O)NC(=O)/C(C#N)=C\c1ccccc1 | -5.62%
38 | COCCn1c(SCC(=O)Nc2cc(OC)ccc2OC)nc2c(c1=O)SC(C)C2 (stereo not given) | -3.55%
39 | O=C(NN1C(=O)C2C3C=CC(C3)C2C1=O)c1ccco1 (stereo not given) | 1.65%
40 | CC(C)c1ccc(Nc2nnc(SCC(=O)c3nnc(-c4ccccc4)o3)s2)cc1 | 6.4%
41 | Cc1cc(NCCc2c[nH]c3ccccc23)ccc1Oc1cccnc1 | 10.5%
42 | Cc1c(Cl)cccc1NC(=S)NCc1ccc2c(c1)OCO2 | 13.1%
43 | O=C(/C=C/c1c(Cl)cccc1Cl)NCc1ccccc1 | 3.51%
44 | C/C(=N/NC(=O)c1cc(Cl)ccc1O)C12CC3CC(CC(C3)C1)C2 | 15.1%

Row | SMILES | inhibition
45 | CC(Oc1ccc2ccccc2c1)C(=O)NNC(=S)NC(=O)c1ccco1 (stereo not given) | 22.6% (active)
46 | COc1ccc(C(N)c2csc(NC(=O)Nc3cccc(C(F)(F)F)c3)n2)cc1 (stereo not given) | 23% (active)
47 | O=C(NNC(=S)Nc1ccc(F)cc1)[C@H]1C[C@@H]1c1ccccc1 | 35.9% (active)
48 | CC(NC(=O)COC(=O)Cn1cc(C(F)(F)F)ccc1=O)c1ccccc1 (stereo not given) | 0.6%
49 | c1ccc(C2=Nc3cccc4cccc(c34)N2)cc1 | 50.5% (active)
50 | CCNC(=S)Nc1ccc(OC(F)(F)F)cc1 | 10.7%
51 | CCN(CC(=O)NC1CCS(=O)(=O)C1)S(=O)(=O)c1ccccc1 (stereo not given) | -6.89%
52 | NC(Cc1ccccc1)c1csc(Nc2cc(Oc3ccccc3)ncn2)n1 (stereo not given) | 9.47%
53 | CCOC(=O)C1(Cc2cccc(OC)c2)CCCN(C(=O)CCSC)C1 (stereo not given) | 2.05%
54 | COc1ccc(Cl)cc1C(=O)NNC(=S)NC1CCCC1 | 38.5% (active)
55 | O=C(CSc1nc2ccccc2n1Cc1ccccc1)NNC(=S)Nc1ccccc1 | 15.2%
56 | Cn1c2c(c(=O)n(C)c1=O)C1c3ccccc3OCC1C(C)(C)O2 (stereo not given) | -1.2%
57 | C/C(=N\Nc1ccc(Cl)nn1)c1ccccc1O | 7.83%
58 | C=CCNc1scc(-c2ccccc2)[n+]1CC=C | 10.9%
59 | CCCCn1c(N)c(N(CCOC)C(=O)COc2c(C)cccc2C)c(=O)[nH]c1=O | 10.8%
60 | CCOC12CC(C)(C)CC(C)(CC3=C1C(=O)CC(C)(C)C3)C2 (stereo not given) | 0.63%
61 | COc1ccc(C(=O)NNC(=S)NC(=O)c2ccccc2)cc1 | 22.1% (active)
62 | Cc1sc2nc(SCC(=O)c3ccc(O)c(O)c3)n(Cc3ccco3)c(=O)c2c1C | -10.3%
63 | O=C(N/N=C/c1cc(Cl)cc([N+](=O)[O-])c1O)C(O)(c1ccccc1)c1ccccc1 | 35.7% (active)
64 | N=C(N)SCc1cccc2ccccc12 | 23.3% (active)
65 | CC(=O)NC(c1cccs1)c1cc(Br)c2cccnc2c1O (stereo not given) | 19.7% (active)
66 | CC(C(=O)Nc1ccccc1-c1ccccc1)N1CCOCC1 (stereo not given) | 3.12%

Row | SMILES | inhibition
67 | Nc1ccc(Nc2ccccc2)cc1 | 17.8%
68 | O=C(COc1ccc(S(=O)(=O)NCc2ccccc2)cc1)N1CCOCC1 | -1.27%
69 | CCCCn1c(=S)[nH]c2ccccc2c1=O | 12.9%
70 | Cc1cccc(C)c1NC(=O)CN1C(=O)C(C)Oc2ccccc21 (stereo not given) | 3.96%
71 | CC(=O)/C(=N\Nc1ccc(Cl)cc1Cl)Sc1cccc2cccnc12 | -6.23%
72 | Cc1cc(-n2nc(C)cc2C)n2ncc(-c3ccccc3)c2n1 | 14.7%
73 | NS(=O)(=O)c1ccc(CCNC(=O)NC2CCCCC2)cc1 | -1.05%
74 | COc1ccc(C(=O)NC(=S)NNC(=O)c2c(-c3ccccc3)noc2C)cc1 | 35.4% (active)
75 | CCOc1ccc(/C=N/NC(N)=S)cc1 | 12.7%
76 | CN(C)c1ccc(NC(=O)NC2CCCCN(Cc3ccc(Cl)cc3)C2=O)cc1 (stereo not given) | 6.59%
77 | Cc1[nH]c(N)nc(=S)c1CCCNc1ccccc1 | 18.5%
78 | N#CC1(Nc2ccc(-c3ccc(Cl)cc3)cc2)CCCC1 | 24.4% (active)
79 | C=CCn1c(C23CC4CC(CC(C4)C2)C3)n[nH]c1=S | 27.1% (active)
80 | CC1=CC(C)(C)NC(=S)N1c1ccccc1 | 14.3%
81 | O=C(OC12CC3CC(CC(C3)C1)C2)c1ccc(NCc2cc(O)ccc2O)cc1 | 42.8% (active)
82 | CN(CC(=O)Nc1ccc(N2CCOCC2)cc1)CC(=O)Nc1ccccc1[N+](=O)[O-] | -2.32%
83 | Cc1ccc(NC(=S)NNC(=O)CSc2nnc(SCc3ccccc3Cl)s2)cc1 | 3%
84 | COC(=O)C(C)n1cnc2c(nnn2-c2ccc(F)cc2)c1=O (stereo not given) | 1.8%
85 | Oc1ccc2ccccc2c1N=Nc1nccs1 | 47.5% (active)
86 | COc1ccc2c(c1)c(=Cc1ccc(N(C)C)cc1)c1cc(-c3ccccc3)[n+](C)n12 | 45.1% (active)
87 | COCCCNC(=O)CNC(=S)N(Cc1cc(OC)c(OC)c(OC)c1)C1CCCC1 | 7.62%
88 | CSC1=NN(c2ccccc2)CN(c2ccccc2)N1C | 25.6% (active)

Row | SMILES | inhibition
89 | O=C(CCl)NNc1cccc(Cl)n1 | 74.6% (active)
90 | CCOc1ccc2[nH]c(=S)sc2c1 | 27.4% (active)
91 | O=C(NNC(=S)NC1CCCCC1)c1ccccc1Cl | 31.4% (active)
92 | COc1ccccc1OCC(=O)OCn1c(SC)nnc(C)c1=O | -3.63%
93 | COc1cc(NS(=O)(=O)c2ccc3ccccc3c2)c2ncccc2c1 | 11%
94 | CSc1ccc(NC(=O)/C=C/C(=O)O)cc1 | -0.31%
95 | Nc1ccc2c(c1)C(O)c1ccc(Cl)cc1-2 (stereo not given) | 26.1% (active)
96 | CC(C)=CCCC1(C)C=Cc2c(ccc3c2[nH]c2cc(O)c(C)cc23)O1 (stereo not given) | -8.08%
97 | Cc1cc(-c2n[nH]c(=S)n2-c2ccc(C)c(C)c2)no1 | 24.4% (active)
98 | CC(C)CC(=O)NC(=S)NNC(=O)c1cccc([N+](=O)[O-])c1 | 31.6% (active)
99 | Cc1ccc(C2CC(c3cccc(C)c3)n3nc(N)nc3N2)cc1 (stereo not given) | 6.67%
100 | CN(C)S(=O)(=O)c1cccc(NC(=S)N/N=C/C(=O)c2ccccc2)c1 | 33.4% (active)
101 | COc1ccc(NC(=O)C2C3C=CC(C3)C2C(=O)NCc2ccccn2)c(OC)c1 (stereo not given) | 1.31%
102 | Cc1nnc(Sc2nc3c(c(=O)[nH]c(=O)n3C)n2Cc2ccccc2)s1 | -3.34%
103 | NC[C@H](Cc1ccccc1)NCCc1cc(C(F)(F)F)cc(C(F)(F)F)c1 | 23.4% (active)
104 | Cc1ccc2sc(NNC(=O)c3ccc4c(c3)OCCO4)nc2c1C | 38.7% (active)
105 | Nc1[nH]c(C(=O)c2ccccc2)c(-c2ccc(Br)cc2)c1C(=O)NC1CC1 | 12.2%
106 | COc1ccnc(NC(=S)N2CCN(c3ncc(C(F)(F)F)cc3Cl)CC2)c1 | 19%
107 | CCN(Cc1ccccc1)C(=O)CN1C(=S)NC(C)(C)CC1C (stereo not given) | 8.88%
108 | CCc1cccc(CC)c1NC(=S)NCc1ccc2[nH]c(C)cc2c1 | -6.2%
109 | Cc1cccc(-n2cnc(C(=O)NNC(=S)Nc3ccccc3)c2)n1 | 46.5% (active)
110 | CCc1cc(-c2n[nH]c(=S)n2CC(C)C)cs1 | 24.9% (active)
